Experiment [1] concerns the target Serine/threonine-protein kinase pim-2 (Homo sapiens) (UniProt Q9P1W9). Particulars: at 1 µM.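 Note: each value is a mean of the inhibition measurements against the kinase.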
Experiment [2] concerns the target Serine/threonine-protein kinase pim-3 (Homo sapiens) (UniProt Q86V86). Particulars: at 0.1 µM.
For experiment [3] the target is unchanged. Particulars: at 1 µM.
For experiment [4], the target named is T1, MAP kinase-activated protein kinase 5 (Homo sapiens) (UniProt Q8IW41).
T1 sequence (whole entry): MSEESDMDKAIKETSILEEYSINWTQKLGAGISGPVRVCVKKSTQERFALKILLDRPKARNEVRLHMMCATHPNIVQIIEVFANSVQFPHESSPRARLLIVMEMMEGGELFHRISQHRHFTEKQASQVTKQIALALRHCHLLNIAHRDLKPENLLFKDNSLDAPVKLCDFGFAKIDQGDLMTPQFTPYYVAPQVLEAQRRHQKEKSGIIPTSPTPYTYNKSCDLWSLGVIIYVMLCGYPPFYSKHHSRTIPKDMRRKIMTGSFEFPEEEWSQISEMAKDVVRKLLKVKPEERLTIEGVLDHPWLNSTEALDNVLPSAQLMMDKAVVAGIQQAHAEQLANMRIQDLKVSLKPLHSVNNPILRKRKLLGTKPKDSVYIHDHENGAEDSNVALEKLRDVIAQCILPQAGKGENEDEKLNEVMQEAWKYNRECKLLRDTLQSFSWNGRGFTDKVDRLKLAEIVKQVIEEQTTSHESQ
Particulars: at 0.1 µM.

For experiment [5], the target named is T1, MAP kinase-activated protein kinase 5 (Homo sapiens). Particulars: at 1 µM.
The target of experiment [6] is Serine/threonine-protein kinase SIK1 (Homo sapiens) (UniProt P57059). Particulars: at 0.1 µM.
The target is the same in experiment [7]. Particulars: at 1 µM.
Experiment [8] addresses Serine/threonine-protein kinase SIK2 (Homo sapiens) (UniProt Q9H0K1). Particulars: at 0.1 µM.
The target is the same in experiment [9]. As to conditions: at 1 µM.
Experiment [10] deals with T2, Serine/threonine-protein kinase TBK1 (Homo sapiens) (UniProt Q9UHD2).
T2 sequence (whole entry): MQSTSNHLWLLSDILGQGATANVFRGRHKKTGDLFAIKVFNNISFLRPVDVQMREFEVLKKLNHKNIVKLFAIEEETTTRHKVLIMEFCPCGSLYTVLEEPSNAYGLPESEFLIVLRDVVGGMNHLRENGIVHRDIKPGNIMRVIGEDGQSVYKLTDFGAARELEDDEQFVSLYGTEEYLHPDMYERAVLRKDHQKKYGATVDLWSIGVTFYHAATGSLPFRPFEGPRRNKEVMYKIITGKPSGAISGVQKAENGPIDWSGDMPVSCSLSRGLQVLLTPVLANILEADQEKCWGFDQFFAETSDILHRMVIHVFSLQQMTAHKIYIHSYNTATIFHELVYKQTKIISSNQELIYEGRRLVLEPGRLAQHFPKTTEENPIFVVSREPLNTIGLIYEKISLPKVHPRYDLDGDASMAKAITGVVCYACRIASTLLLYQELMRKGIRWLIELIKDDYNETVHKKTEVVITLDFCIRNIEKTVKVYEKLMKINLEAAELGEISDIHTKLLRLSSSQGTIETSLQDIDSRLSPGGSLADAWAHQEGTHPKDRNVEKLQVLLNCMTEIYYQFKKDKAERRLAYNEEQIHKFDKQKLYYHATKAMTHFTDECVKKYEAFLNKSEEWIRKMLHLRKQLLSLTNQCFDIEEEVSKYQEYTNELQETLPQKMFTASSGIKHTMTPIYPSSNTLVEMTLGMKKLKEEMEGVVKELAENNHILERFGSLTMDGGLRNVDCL
Particulars: at 0.1 µM.

Experiment [11] deals with T2, Serine/threonine-protein kinase TBK1 (Homo sapiens). Particulars: at 1 µM.
Experiment [12] deals with T3, Testis-specific serine/threonine-protein kinase 1 (Homo sapiens) (UniProt Q9BXA7).
T3 sequence (whole entry): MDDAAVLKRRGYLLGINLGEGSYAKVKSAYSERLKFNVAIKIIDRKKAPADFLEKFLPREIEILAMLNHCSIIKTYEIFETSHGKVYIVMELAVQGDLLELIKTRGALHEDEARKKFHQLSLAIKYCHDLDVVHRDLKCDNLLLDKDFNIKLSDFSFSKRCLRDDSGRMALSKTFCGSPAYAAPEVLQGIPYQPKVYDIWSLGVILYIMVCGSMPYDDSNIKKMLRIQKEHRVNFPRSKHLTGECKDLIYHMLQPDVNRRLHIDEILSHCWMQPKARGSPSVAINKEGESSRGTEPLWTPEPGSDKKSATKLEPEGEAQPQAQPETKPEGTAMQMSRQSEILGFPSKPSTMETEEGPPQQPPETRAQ
Particulars: at 0.1 µM.

The target of experiment [13] is T3, Testis-specific serine/threonine-protein kinase 1 (Homo sapiens). Particulars: at 1 µM.
Experiment [14] concerns the target T4, Testis-specific serine/threonine-protein kinase 2 (Homo sapiens) (UniProt Q96PF2).
T4 sequence (whole entry): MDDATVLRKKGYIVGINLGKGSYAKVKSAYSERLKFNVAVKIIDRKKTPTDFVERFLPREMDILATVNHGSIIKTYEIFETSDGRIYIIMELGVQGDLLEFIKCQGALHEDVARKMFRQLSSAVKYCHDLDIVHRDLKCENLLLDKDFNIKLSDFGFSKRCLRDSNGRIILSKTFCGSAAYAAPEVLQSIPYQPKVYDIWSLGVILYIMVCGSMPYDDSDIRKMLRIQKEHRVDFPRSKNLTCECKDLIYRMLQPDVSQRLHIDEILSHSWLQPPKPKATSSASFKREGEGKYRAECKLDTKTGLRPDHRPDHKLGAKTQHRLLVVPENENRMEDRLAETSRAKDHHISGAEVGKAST
As to conditions: at 0.1 µM.

In experiment [15] the target is T4, Testis-specific serine/threonine-protein kinase 2 (Homo sapiens). Particulars: at 1 µM.
In experiment [16] the target is Casein kinase I isoform alpha (Homo sapiens) (UniProt P48729). As to conditions: at 0.1 µM.
Experiment [17] has the same target. As to conditions: at 1 µM.
The target of experiment [18] is Casein kinase I isoform gamma-1 (Homo sapiens) (UniProt Q9HCP0). Particulars: at 0.1 µM.
Experiment [19] shares this target. Particulars: at 1 µM.
For experiment [20], the target named is Casein kinase I isoform gamma-2 (Homo sapiens) (UniProt P78368). Particulars: at 0.1 µM.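 Note: values are mean inhibition figures reported as part of the GSK PKIS dataset.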
Casein kinase I isoform gamma-2 (Homo sapiens), sequence (P78368 whole entry, looked up, canonical isoform): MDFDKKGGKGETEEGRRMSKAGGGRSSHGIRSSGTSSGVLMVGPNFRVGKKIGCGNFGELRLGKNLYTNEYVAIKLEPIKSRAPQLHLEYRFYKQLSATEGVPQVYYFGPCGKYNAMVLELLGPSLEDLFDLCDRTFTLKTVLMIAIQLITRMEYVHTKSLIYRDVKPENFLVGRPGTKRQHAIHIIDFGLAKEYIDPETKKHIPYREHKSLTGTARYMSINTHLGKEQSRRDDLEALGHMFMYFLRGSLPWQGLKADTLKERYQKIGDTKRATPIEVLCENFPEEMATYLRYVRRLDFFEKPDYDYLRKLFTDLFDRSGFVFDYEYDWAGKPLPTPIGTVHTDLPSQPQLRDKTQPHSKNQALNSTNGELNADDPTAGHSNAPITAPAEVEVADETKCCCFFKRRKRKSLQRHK

Casein kinase I isoform gamma-1 (Homo sapiens), sequence (Q9HCP0 whole entry, looked up, canonical isoform): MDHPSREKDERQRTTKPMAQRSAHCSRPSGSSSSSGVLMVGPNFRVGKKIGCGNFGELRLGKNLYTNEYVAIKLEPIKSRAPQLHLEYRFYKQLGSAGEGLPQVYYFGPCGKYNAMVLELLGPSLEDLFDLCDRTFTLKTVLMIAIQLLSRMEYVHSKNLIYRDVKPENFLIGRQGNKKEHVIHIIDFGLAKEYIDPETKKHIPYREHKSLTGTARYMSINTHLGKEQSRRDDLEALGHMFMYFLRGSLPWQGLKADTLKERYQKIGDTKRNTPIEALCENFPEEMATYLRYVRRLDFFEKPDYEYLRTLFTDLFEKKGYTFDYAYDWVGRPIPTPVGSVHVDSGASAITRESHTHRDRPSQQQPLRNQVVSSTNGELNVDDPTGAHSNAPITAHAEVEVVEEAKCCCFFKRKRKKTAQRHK
Serine/threonine-protein kinase pim-2 (Homo sapiens), sequence (Q9P1W9 whole entry, looked up): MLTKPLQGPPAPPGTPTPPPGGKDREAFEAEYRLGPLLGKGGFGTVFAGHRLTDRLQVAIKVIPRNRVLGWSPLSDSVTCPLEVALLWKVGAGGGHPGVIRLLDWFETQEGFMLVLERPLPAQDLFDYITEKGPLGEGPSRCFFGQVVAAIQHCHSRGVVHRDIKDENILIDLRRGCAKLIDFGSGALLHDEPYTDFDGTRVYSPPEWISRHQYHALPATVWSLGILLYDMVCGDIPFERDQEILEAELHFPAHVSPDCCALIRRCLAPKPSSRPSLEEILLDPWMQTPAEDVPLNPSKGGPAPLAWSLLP
Casein kinase I isoform alpha (Homo sapiens), sequence (P48729 2-337 limits assumed): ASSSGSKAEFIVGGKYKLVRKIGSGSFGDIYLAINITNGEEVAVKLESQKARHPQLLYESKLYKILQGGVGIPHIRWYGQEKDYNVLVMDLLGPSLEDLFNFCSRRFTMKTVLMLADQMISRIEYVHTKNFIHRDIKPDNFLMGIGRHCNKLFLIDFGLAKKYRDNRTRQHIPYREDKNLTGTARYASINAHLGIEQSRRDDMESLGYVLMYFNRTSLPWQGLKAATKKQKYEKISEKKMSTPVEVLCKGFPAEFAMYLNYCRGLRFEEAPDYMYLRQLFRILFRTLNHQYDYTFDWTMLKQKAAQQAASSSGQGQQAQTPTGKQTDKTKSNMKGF
Serine/threonine-protein kinase SIK1 (Homo sapiens), sequence (P57059 whole entry): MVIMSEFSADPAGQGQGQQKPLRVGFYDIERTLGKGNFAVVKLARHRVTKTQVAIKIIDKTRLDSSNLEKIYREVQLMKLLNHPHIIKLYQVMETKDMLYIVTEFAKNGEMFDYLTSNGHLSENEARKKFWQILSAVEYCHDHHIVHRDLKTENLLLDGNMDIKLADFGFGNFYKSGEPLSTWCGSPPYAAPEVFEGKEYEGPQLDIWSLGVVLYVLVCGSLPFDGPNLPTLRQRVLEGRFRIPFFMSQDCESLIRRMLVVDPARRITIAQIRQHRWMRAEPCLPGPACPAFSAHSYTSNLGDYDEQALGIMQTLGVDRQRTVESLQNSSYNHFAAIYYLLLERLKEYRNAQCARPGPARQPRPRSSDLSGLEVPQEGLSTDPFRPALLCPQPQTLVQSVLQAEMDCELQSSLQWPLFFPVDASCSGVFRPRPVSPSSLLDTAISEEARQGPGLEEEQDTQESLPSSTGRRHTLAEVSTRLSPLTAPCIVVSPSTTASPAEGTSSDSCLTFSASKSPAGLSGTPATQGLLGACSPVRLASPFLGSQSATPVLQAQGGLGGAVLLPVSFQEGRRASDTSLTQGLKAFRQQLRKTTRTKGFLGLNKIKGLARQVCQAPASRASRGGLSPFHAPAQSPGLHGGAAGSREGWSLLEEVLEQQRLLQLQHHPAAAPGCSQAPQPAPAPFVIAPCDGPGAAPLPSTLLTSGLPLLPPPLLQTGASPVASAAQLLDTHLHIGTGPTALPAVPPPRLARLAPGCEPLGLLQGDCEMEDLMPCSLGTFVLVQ
Serine/threonine-protein kinase SIK2 (Homo sapiens), sequence (Q9H0K1 whole entry, looked up): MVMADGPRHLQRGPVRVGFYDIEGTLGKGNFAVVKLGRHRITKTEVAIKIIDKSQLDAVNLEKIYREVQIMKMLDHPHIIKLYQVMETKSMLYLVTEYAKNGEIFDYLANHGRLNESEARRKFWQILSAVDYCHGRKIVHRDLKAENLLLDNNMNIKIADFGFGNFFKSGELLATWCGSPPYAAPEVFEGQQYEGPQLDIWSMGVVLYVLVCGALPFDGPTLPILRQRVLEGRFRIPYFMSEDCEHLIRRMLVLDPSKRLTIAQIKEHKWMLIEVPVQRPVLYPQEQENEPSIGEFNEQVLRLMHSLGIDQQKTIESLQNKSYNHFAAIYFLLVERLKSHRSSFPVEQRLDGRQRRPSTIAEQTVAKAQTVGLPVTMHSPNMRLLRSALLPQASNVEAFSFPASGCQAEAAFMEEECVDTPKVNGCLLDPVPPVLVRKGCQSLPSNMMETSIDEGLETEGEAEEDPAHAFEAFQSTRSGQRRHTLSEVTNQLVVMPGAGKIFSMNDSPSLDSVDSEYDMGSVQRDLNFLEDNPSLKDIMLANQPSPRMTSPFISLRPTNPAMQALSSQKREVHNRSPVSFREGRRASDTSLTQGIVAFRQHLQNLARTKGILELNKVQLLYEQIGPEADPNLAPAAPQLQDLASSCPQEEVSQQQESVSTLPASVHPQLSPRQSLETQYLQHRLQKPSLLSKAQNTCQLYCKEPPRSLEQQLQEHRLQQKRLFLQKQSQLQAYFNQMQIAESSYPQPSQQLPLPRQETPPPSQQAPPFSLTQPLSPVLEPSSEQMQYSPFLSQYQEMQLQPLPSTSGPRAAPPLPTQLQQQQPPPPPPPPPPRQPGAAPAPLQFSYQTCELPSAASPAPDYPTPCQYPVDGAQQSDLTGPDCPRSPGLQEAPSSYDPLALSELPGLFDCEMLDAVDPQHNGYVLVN

The inhibition is the change of the read-out against control, counted positive when it falls. As for `COc1ccc2c(-c3ccnc(Nc4cccc(OC(F)(F)F)c4)n3)cnn2n1`, the inhibition in [1] was 0.02%; in [2], 0.74%; in experiment [3], 1.07%; in experiment [4], 1.98%; in [5], 3.27%; in experiment [6], 7.04%. In addition, the inhibition in [7] is 12.8%; in [8], 9.16%; in experiment [9], 12.1%; in [10], 7.22%; in [11] it was 31.6%; in experiment [12], 3.88%. Also, the inhibition came out at 7% in experiment [13]; 3.39% in experiment [14]; 2.18% in experiment [15]; 2.85% in [16]; 9.17% in [17]; 3.59% in experiment [18]. The inhibition was determined as 6.06% in experiment [19] and 3.21% in [20].
`FC(F)(F)c1cccc(-c2nn3ncccc3c2-c2ccnc(Nc3ccc4c(c3)OCCO4)n2)c1`: the inhibition is 0.66% in [1]; -1.58% in experiment [2]; -2.3% in [3]; 0.49% in experiment [4]; -0.29% in [5]; 3.06% in experiment [6]. The inhibition in experiment [7] amounted to 6.62%; in [8], 3.42%; in experiment [9], 6.02%; in experiment [10], 0.3%; in experiment [11], 2.28%; in experiment [12], 2.75%. The inhibition in experiment [13] was 1.2%; in experiment [14], -0.07%; in experiment [15], -1.1%; in experiment [16], 1.53%; in [17] it was 4.39%; in experiment [18], 2.58%. Further, the inhibition in [19] worked out at 4.21%; in experiment [20], 1.92%.
For `CCOc1ccc2c(-c3ccnc(Nc4cccc(C(F)(F)F)c4)n3)cnn2n1`, the inhibition in experiment [1] was -0.33%; in experiment [2], -1.1%; in experiment [3], -1.96%; in experiment [4], 0.3%; in experiment [5], -0.41%; in [6], 2.46%. In addition, the inhibition amounted to 3.82% in experiment [7]; 2.86% in [8]; 3.43% in experiment [9]; 2.13% in experiment [10]; 13.1% in experiment [11]; 2.69% in experiment [12]. Moreover, the inhibition in experiment [13] came out at 3.46%; in experiment [14], 0.15%; in experiment [15], 0.22%; in experiment [16] it was 0.42%; in experiment [17] it was 0.35%; in experiment [18], 2.16%. Moreover, the inhibition in [19] worked out at 3.1%; in [20], 2.06%.
For the compound `CNC(=O)c1cncc(/C=C/c2ccccc2Cl)c1`, the inhibition in experiment [1] is 0.04%; in [2], 3.4%; in experiment [3] it was 5.1%; in [4], 0.27%; in experiment [5], 1.73%; in [6], 2.02%. Also, the inhibition came out at 25.6% in experiment [7]; 2.24% in experiment [8]; 8.3% in experiment [9]; 0.45% in experiment [10]; 4.1% in experiment [11]; 0.22% in experiment [12]. Moreover, the inhibition is 1.52% in [13]; -0.03% in [14]; 2.91% in experiment [15]; 0.76% in experiment [16]; -0.31% in experiment [17]; 0.2% in [18]. The inhibition in [19] was -0.31%; in experiment [20], 0.91%.
As for `COc1cccc(-c2c[nH]c3c(N/N=C/c4ccncc4)ncnc23)c1`, the inhibition in experiment [1] was 1.1%; in experiment [2], 0.71%; in experiment [3], 2.78%; in experiment [4], 0.16%; in [5], -1.66%; in experiment [6], 10.7%. For the same compound, the inhibition in experiment [7] was determined as 48.9%; in experiment [8], 28.6%; in [9], 67.4%; in [10], 3.26%; in [11] it was 34.6%; in experiment [12], 1.82%. The inhibition in experiment [13] was -0.71%; in experiment [14], 0.73%; in experiment [15] it was -2.11%; in experiment [16], 5.65%; in experiment [17], 7.98%; in [18], 1.21%. The inhibition in experiment [19] was found to be 4.05%; in experiment [20], 0.6%.
As for `[O-][S+]1CCN(Cc2ccc(-c3ccc4ncnc(Nc5ccc(OCc6cccc(F)c6)c(Cl)c5)c4c3)o2)CC1`, the inhibition in [1] came to 0.11%; in experiment [2], 0.21%; in experiment [3] it was 1.34%; in experiment [4] it was 2%; in experiment [5], 2.05%; in experiment [6], 5.68%. Besides, the inhibition in experiment [7] came to 12.1%; in experiment [8], 8.92%; in experiment [9], 10.4%; in experiment [10] it was 5.39%; in experiment [11], 5.41%; in experiment [12], 5.74%. For the same compound, the inhibition in [13] came to 5.31%; in experiment [14], 3.26%; in [15], 3.22%; in experiment [16] it was 5.02%; in [17] it was 4.04%; in experiment [18], 4.04%. Also, the values for the inhibition in [19] and in [20] were 5.15% and 3.65%, respectively.

These data come from ChEMBL document CHEMBL1961873, “Compounds: GSK PKIS; Assays: Nanosyn kinase panel” (2012).
